Bioassay records deposited in PubChem by National Center for Advancing Translational Sciences (NCATS).
Shown are actives, neighbours in structure and some others; about 17% of the full set was active somewhere.
TDP1 cell noCPT: qHTS for Inhibitors of human tyrosyl-DNA phosphodiesterase 1 (TDP1): qHTS in cells in absence of CPT. DT40 Tdp1-/- hTDP1 cells, no CPT, ATP luminescence, 48 h. Potency, µM (highest dose often 46.2 µM), inactives show top-dose activity change, negative = growth inhibition, most hits filed as inhibitors. 420,000 compounds, 15% hits; further: on the % scale 0 is the no-effect control and ±100 the full control effect; nearly all actives have a fitted effect of over 55% in size
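DT40 Tdp1-/-;hTDP1 cells, no CPT (DMSO vehicle only), 400 cells/well; compounds pin-transferred; ≥48 hr, 37 °C; CellTiter-Glo 30 min RT dark, luminescence read.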
HT1080 IDH1KD tx: toxicity to HT-1080 IDH1 knockdown cells (counter line); HT-1080 IDH1 knockdown viability, ATP luminescence, 48 h; Potency, µM (titrated, usually from 46.1 µM), inactives show top-dose activity, negative = toxicity, hits mostly cytotoxic; 360,000 compounds, 2% hits; AID 686971;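 further: 0% = DMSO wells and -100% = cell-free medium wells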
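CellTiter-Glo luminescence after 48 h compound exposure at 37 degrees C of IDH1-knockdown HT-1080 cells in 5% FBS RPMI. %Activity scaled between DMSO wells and cell-free media wells, with curves fitted and assigned curve classes.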
TGFb inhibitor: blocks TGF-b signaling; HepG2 CAGA-GFP TGF-b/SMAD3 reporter, GFP fluorescence, 18 h; TGF-beta stimulated, 500 pg/mL final; Potency, µM (titrated, usually from 46.1 µM), for the others: top-dose activity, negative = inhibition, most hits filed as inhibitors; 410,000 compounds, 1.2% hits; AID 588855; further: on the % scale 0 is the no-effect control and ±100 the full control effect; nearly all actives have a fitted effect of over 65% in size
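Using HEPG2 CAGA-GFP reporter cells at 1000 cells/well, we pinned test compounds, stimulated with recombinant TGF-beta (500 pg/mL final) and measured total well GFP after 18 h.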
HT1080-NT tox: kills 2HG-producing HT-1080-NT fibrosarcoma cells | 360,000 compounds, 1.6% hits | HT-1080-NT fibrosarcoma viability, CellTiter-Glo ATP luminescence, 48 h | Potency, µM (doses to about 46.1 µM), without a hit: at the highest dose activity, negative = less viability, most hits filed as cytotoxic;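 further: NT is the 2HG producing partner of a matched IDH1 knockdown line; 0% = DMSO-treated cells and -100% = media-only wells without cells; nearly all actives have a fitted effect of over 55% in size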
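Viability by CellTiter-Glo luminescence after 48 h compound exposure at 37C of HT-1080-NT cells (750/well, RPMI, 5% FBS). % activity scaled between DMSO wells and medium-only wells, then curve-fitted and categorized by curve class.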
TDP1 cell CPT: DT40-hTDP1 cell growth loss with CPT. AID 686979. Potency, µM (doses to about 46.2 µM), inactives show top-dose activity change, negative = growth inhibition, usual class: inhibitors. chicken DT40 Tdp1-/-;hTDP1 cells + 20 nM CPT, ATP luminescence, 48 h. 420,000 compounds, 12% hits; further: on the % scale 0 is the no-effect control and ±100 the full control effect; nearly all actives have a fitted effect of over 55% in size
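Chicken DT40 Tdp1-/- cells complemented with human TDP1, 400 cells/well, exposed to compounds plus 20 nM camptothecin for at least 48 h at 37 C; viability read as ATP content by CellTiter-Glo luminescence.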
HepG2 tox: counter-screen for TGF-b inhibitors: cytotoxicity in HepG2 cells; HepG2 CAGA-GFP viability, ATP luminescence, 18 h; Potency, µM (highest dose often 46.1 µM), without a hit: at the top dose activity change, negative = cytotoxicity, most hits filed as cytotoxic; 410,000 compounds, 0.76% hits; AID 588856
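HepG2 CAGA-GFP cells (1000/well, DMEM with 1% FBS) received compound, then TGF-beta at 500 pg/mL final, and were incubated 18 hours at 37 degrees C. Viability was read by CellTiter-Glo luminescence. Media-only wells were set as complete cell-killing and DMSO as no toxicity.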
* hit, by the source's call; [ ] = another dose, or the depositor's remark. The call rests on the fitted dose curve; in most records, active means well fitted curve in the direction sought with a large enough effect; inconclusive means small, poorly fitted or top-dose-only effect, or another doubt; inactive means no such curve, though single readings can be large; an effect the other way counts as inactive or inconclusive. Potency means the concentration at half of the fitted maximal effect.

What do the screens show for `CCCCS(=O)(=O)N[C@@H](Cc1ccc(OCCCCC2CCNCC2)cc1)C(=O)O`?
TDP1 cell noCPT: -3%; TDP1 cell CPT: 3%

How did COCc1ccc(CN2CCOc3c(cc(-c4ccc(SC)cc4)cc3OC)C2)o1 do in these assays?
TDP1 cell noCPT: -21%; TDP1 cell CPT: 1%[9.04 µM]

How did COC(=O)c1cccc(N2CCCC2=O)c1 do in these assays?
TDP1 cell noCPT: 5%; HT1080 IDH1KD tx: 1%; TGFb inhibitor: -11%; HT1080-NT tox: 0%; TDP1 cell CPT: -8%; HepG2 tox: 0%

What do the screens show for `CC(=O)CC1OC(=O)C(Br)=C1NCc1ccccc1` (stereo not drawn)?
TDP1 cell noCPT: 1.5µM*; HT1080 IDH1KD tx: 0.89µM*; TGFb inhibitor: 10µM*; HT1080-NT tox: 3.5µM*; TDP1 cell CPT: 0.92µM*; HepG2 tox: 7.9µM*

What do the screens show for `CC(C)(Cc1nc2ccccc2[nH]1)c1nc2ccccc2[nH]1`?
TDP1 cell noCPT: -3%; HT1080 IDH1KD tx: 0%; TGFb inhibitor: -7%; HT1080-NT tox: 1%; TDP1 cell CPT: inconclusive; HepG2 tox: 1%

Results for Cn1cc([N+](=O)[O-])c(C(=O)Nc2ccc(C(=O)N3CCCCC3)cc2)n1 ?
TDP1 cell noCPT: 0%; HT1080 IDH1KD tx: 23µM*; TGFb inhibitor: inconclusive; HT1080-NT tox: inconclusive; TDP1 cell CPT: -4%; HepG2 tox: 8.9µM*

Results for CN1CCC(Oc2ccccc2Sc2ccccc2)CC1 ?
TDP1 cell noCPT: 16µM*; HT1080 IDH1KD tx: -5%; TGFb inhibitor: 38%; HT1080-NT tox: inconclusive; TDP1 cell CPT: inconclusive; HepG2 tox: -17%

Results for CC(C)(C)C(=O)c1c(N)[nH]c(C(=O)c2ccccc2)c1-c1c(F)cccc1F ?
TDP1 cell noCPT: 21µM*; HT1080 IDH1KD tx: -23%; HT1080-NT tox: -6%; TDP1 cell CPT: inconclusive

How did COc1ccc(Br)cc1C(=O)Nc1cccc(-c2nnc(-c3ccco3)o2)c1 do in these assays?
TDP1 cell noCPT: inconclusive; HT1080 IDH1KD tx: 24%; TGFb inhibitor: 0%; HT1080-NT tox: 0%; TDP1 cell CPT: 23µM*; HepG2 tox: -13%

Results for c1ccc(CCNc2nc(-c3ccccn3)nc3ccccc23)cc1 ?
TDP1 cell noCPT: 2.9µM*; HT1080 IDH1KD tx: inconclusive; TGFb inhibitor: inconclusive; HT1080-NT tox: -27%; TDP1 cell CPT: 3.3µM*; HepG2 tox: -11%

What do the screens show for `CC(C)CCN(C(=O)c1ccccn1)c1c(N)n(Cc2ccccc2)c(=O)[nH]c1=O`?
TDP1 cell noCPT: -15%; HT1080 IDH1KD tx: 13%; TGFb inhibitor: 15%; HT1080-NT tox: 9%; TDP1 cell CPT: -12%; HepG2 tox: 8%

What do the screens show for `Cc1ccc(NC(=O)CCNS(=O)(=O)c2ccc3[nH]c(=O)oc3c2)cc1C`?
TDP1 cell noCPT: -21%; HT1080 IDH1KD tx: 1%; TGFb inhibitor: 2%; HT1080-NT tox: -4%; TDP1 cell CPT: -3%; HepG2 tox: -22%

What do the screens show for `Cc1nn(C)c(C(=O)NCc2ccc(Cl)cc2)c1Cl`?
TDP1 cell noCPT: 4.1µM*; HT1080 IDH1KD tx: -24%; TGFb inhibitor: -5%; HT1080-NT tox: -10%; TDP1 cell CPT: 4.1µM*; HepG2 tox: -28%

What do the screens show for `Cc1nc2nc(NC(=O)c3ccc(C(C)(C)C)cc3)[nH]n2c(=O)c1Cc1ccccc1`?
TDP1 cell noCPT: 3%; TGFb inhibitor: -2%; TDP1 cell CPT: 0%; HepG2 tox: -2%

What do the screens show for `COc1ccccc1NS(=O)(=O)c1cc(NC(=O)c2ccc(=O)[nH]c2)ccc1N1CCOCC1`?
TDP1 cell noCPT: 16µM*; HT1080 IDH1KD tx: 9%; TGFb inhibitor: 0%; HT1080-NT tox: 10%; TDP1 cell CPT: inconclusive; HepG2 tox: -2%

Results for NNC(=O)c1ccc(O)cc1O ?
TDP1 cell noCPT: 7%; HT1080 IDH1KD tx: 2%; TGFb inhibitor: 11%; HT1080-NT tox: 6%; TDP1 cell CPT: 3%; HepG2 tox: -2%

Results for Cc1ccc(C(=O)N/N=C/c2cc(Br)ccc2O)cn1 ?
TDP1 cell noCPT: 5.2µM*; HT1080 IDH1KD tx: inconclusive; TGFb inhibitor: inconclusive; HT1080-NT tox: inconclusive; TDP1 cell CPT: 4.1µM*; HepG2 tox: -34%

What do the screens show for `CC12C(=O)N(c3nccs3)C(=O)C1(C)C1CCC2O1` (stereo not drawn)?
TDP1 cell noCPT: -6%; HT1080 IDH1KD tx: -15%; TGFb inhibitor: inconclusive; HT1080-NT tox: -15%; TDP1 cell CPT: -13%; HepG2 tox: -21%

How did O=C(OCCN1C(=O)c2cccc3c(N4CCOCC4)ccc(c23)C1=O)c1cccc(Cl)c1 do in these assays?
TDP1 cell noCPT: 8.2µM*; HT1080 IDH1KD tx: 9.2µM*; TGFb inhibitor: 25%; HT1080-NT tox: 15µM*; TDP1 cell CPT: 18µM*; HepG2 tox: 8%

What do the screens show for `COc1ccc(/C(C)=N/Nc2nncc3ccccc23)cc1`?
TDP1 cell noCPT: -18%; HT1080 IDH1KD tx: 2%; TGFb inhibitor: inconclusive; HT1080-NT tox: 3%; TDP1 cell CPT: 9%; HepG2 tox: -5%

How did O=C(CCN1C(=O)COc2ccccc21)NCCCN1CCN(c2ccccc2F)CC1 do in these assays?
TDP1 cell noCPT: inconclusive; HT1080 IDH1KD tx: -13%; TGFb inhibitor: inconclusive; HT1080-NT tox: 0%; TDP1 cell CPT: 18µM*; HepG2 tox: -9%

Results for CN(C)S(=O)(=O)c1cccc(-c2cn3ccccc3n2)c1 ?
TDP1 cell noCPT: -29%; HT1080 IDH1KD tx: 8%; TGFb inhibitor: 11%; HT1080-NT tox: 9%; TDP1 cell CPT: -1%; HepG2 tox: -23%

Results for Cc1sc(NC(=O)CN(Cc2ccccc2)C(=O)C2CC2)c(C(N)=O)c1C ?
TDP1 cell noCPT: 4.6µM*; HT1080 IDH1KD tx: -2%; TGFb inhibitor: inconclusive; HT1080-NT tox: -2%; TDP1 cell CPT: 8.2µM*; HepG2 tox: -38%
